This is an account of results in PubChem BioAssay (NCI).

What all share (experiment): NCI-60 one-dose screen, 48 h (100 = growth as untreated, 0 = no growth, -100 = all killed)
What all share (details): 10 µM unless noted

The test system of assay [1] is SK-MEL-2 melanoma.
The subject of assay [2] is EKVX NSCLC.
The test system of assay [3] is SN12C renal.
Assay [4] concerns UO-31 renal.
Assay [5] relates to TK-10 renal.
In assay [6] the test system is ACHN renal.
Assay [7] deals with CAKI-1 renal.
The test system of assay [8] is A498 renal.
Assay [9] concerns CCRF-CEM leukemia.
Assay [10] has as its system MOLT-4 leukemia.
In assay [11] the test system is SR leukemia.
Assay [12] has as its system RPMI-8226 leukemia.
Assay [13] relates to OVCAR-8 ovarian.
In assay [14] the test system is OVCAR-5 ovarian.
In assay [15] the test system is OVCAR-4 ovarian.
Assay [16] has as its system SK-OV-3 ovarian.
The subject of assay [17] is IGROV1 ovarian.
Assay [18] has as its system OVCAR-3 ovarian.
The subject of assay [19] is HS 578T breast.
Assay [20] relates to NCI/ADR-RES ovarian.

About 83,000 compounds went through this panel and 20% of them were active in at least one assay; those are over-represented in the sample as a whole.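 Cells were grown in 96-well plates and exposed to the test compound at a single concentration for 48 hours; results are reported as percent growth, with values below 10 considered active.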 A number with no mark means an inactive call. Activity calls are given as the source filed them.

`COc1ccc(-c2ccc(O)c(C(=O)/C=C/c3cc(OC)c(OC)c(OC)c3)c2)cc1`: the growth in assay [1] is 84.4%; in [2], 79.8%; in assay [3], 94.6%; in [4], 59.7%; in assay [5], 103%; in assay [6] it was 85.7%. Also, the growth in assay [7] was 86.5%; in [8] it was 124%; in assay [9], 24.2%; in assay [10], 34.3%; in assay [11], 56.2%; in [12], 24.7%. In addition, the growth in assay [13] is 71.8%; in assay [14], 106%; in assay [15] it was 79.6%; in [16] it was 77.6%; in assay [17] it was 78.3%; in [18] it was 93.7%. In addition, the growth in assay [19] was 113%; in assay [20], 69.9%.
As for `CCN(Cc1cccc(S(=O)(=O)[O-])c1)c1ccc(C(=C2C=CC(=[N+](CC)Cc3cccc(S(=O)(=O)O)c3)C=C2)c2ccccc2S(=O)(=O)O)cc1`, the growth is 115% in assay [1]; 94.1% in assay [2]; 109% in assay [3]; 85.9% in assay [4]; 93.1% in assay [5]; 104% in assay [6]. In addition, the growth was 96.7% in assay [7]; 134% in assay [8]; 95.3% in [9]; 96.5% in assay [10]; 95.6% in [11]; 100% in assay [12]. Besides, the growth is 104% in assay [13]; 94.5% in [14]; 93.4% in [15]; 102% in assay [16]; 110% in [17]; 102% in assay [18]. For the same compound, the growth in assay [19] was 106%; in assay [20], 102%.
For `COc1ccc2cc(C3=CC(=O)CCC3)ccc2c1`, the growth was 92.7% in [1]; 99.1% in assay [2]; 97.2% in [3]; 92.4% in assay [4]; 100% in [5]; 107% in [6]. Further, the growth in assay [7] is 102%; in [8], -87.9% (active); in assay [9], 90.9%; in assay [10], 92.9%; in assay [11], 91.8%; in assay [12] it was 92.6%. The growth is 105% in assay [13]; 98.7% in assay [14]; 104% in assay [15]; 120% in assay [16]; 104% in assay [17]; 106% in assay [18]. Moreover, the growth in [19] was 116%; in assay [20] it was 95.6%.
`CC(C)=CCCC(C)c1ccc(C)c2c1OCN(CC1CCNCC1)C2` (stereo not given): the growth in assay [1] was 96.3%; in assay [2], 93%; in assay [3] it was 76.7%; in assay [4], 60.5%; in assay [5] it was 86%; in assay [6] it was 92.9%. Also, the growth in assay [7] is 80.2%; in assay [8], 75.6%; in [9] it was 26.7%; in assay [10] it was 34.1%; in assay [11], -8.52% (active); in [12] it was 23.7%. Besides, the growth is 75.3% in [13]; 81.1% in assay [14]; 91.7% in assay [15]; 87% in [16]; 78.7% in assay [17]; 77.2% in assay [18]. The growth in assay [19] is 64.3%; in assay [20], 83.5%.
Regarding `CC(=O)[C@H]1CC[C@H]2[C@@H]3C[C@H](C)C4=CC(=O)CC[C@]4(C)[C@H]3C(=O)C[C@]12C`, the growth was 98.9% in assay [1]; 114% in assay [2]; 94.5% in [3]; 87% in assay [4]; 104% in [5]; 95.8% in assay [6]. Moreover, the growth in assay [7] is 94.8%; in assay [8], 74%; in assay [9], 104%; in assay [10], 92.3%; in assay [11] it was 97.5%; in assay [12] it was 97.3%. Further, the growth in [13] is 101%; in [14], 103%; in [15], 102%; in assay [16] it was 98%; in assay [17] it was 98.6%; in assay [18], 110%. Further, the growth in assay [19] was 103%; in assay [20], 98.7%.
For the compound `c1ccc(CN=C(NCc2ccccc2)NCc2ccccc2)cc1`, the growth was 60.5% in assay [1]; 28.2% in [2]; 72.2% in [3]; 61.3% in [4]; 58.6% in assay [5]; 73.1% in assay [6]. Moreover, the growth is 84.8% in [7]; 84.7% in [8]; 65.5% in [9]; 70.7% in assay [10]; 77.4% in [11]; 43.5% in [12]. The growth in [13] was 56.4%; in [14], 100%; in assay [15] it was 30.2%; in assay [16], 73.5%; in [17], 60.4%; in [18], 51.4%. Also, the growth in assay [19] was 96.7%; in [20], 86%.
Take `Oc1c(Cl)cc(Oc2cc(Cl)c(O)c(CN3CCOCC3)c2)cc1CN1CCOCC1`: the growth in assay [1] is 88.2%; in assay [2], 90.5%; in assay [3] it was 95.4%; in [4], 71.1%; in assay [5] it was 95.1%; in assay [6] it was 84.9%. Moreover, the growth is 78% in [7]; 84.7% in assay [8]; 107% in assay [9]; 80.4% in [10]; 80.2% in [11]; 91% in [12]. In addition, the growth in [13] was 94.8%; in assay [14], 98%; in [15], 88.2%; in assay [16], 101%; in assay [17], 92.5%; in [18], 94.5%. Moreover, the growth in assay [19] was 93.5%; in assay [20], 84.8%.
